Source: PubChem
RMI FANCM FP = blocks RMI1/RMI2 complex binding to FANCM MM2 peptide; FP signal (polarization) at 33 µM; Fluorescence polarization, RMI core complex with F-MM2 peptide; stronger effect = lower value; 70,000 compounds, 0.58% hits; AID 1159607; in the data active = FP signal below about 40
A number is an active result; ! = not confirmed by another sample. The sample as a whole holds a higher share of hits than the screen did.

`COC(=O)c1ccsc1NC(=O)c1ccc([N+](=O)[O-])s1` gave RMI FANCM FP inactive.
Screening Cc1nc2ccc(NC(=O)c3cccc(Cl)c3)cc2c(=O)n1-c1ccccc1 returned RMI FANCM FP inactive.
`COc1ccc(CCS(=O)(=O)NCC2CCN(Cc3ccccc3)CC2)cc1` gave RMI FANCM FP inactive.
`Cc1cc(NC(=O)c2cc(=O)c3ccccc3o2)n(-c2nc3c(c(=O)[nH]2)CCC3)n1` gave RMI FANCM FP 9.
`N#C/C(=C/c1ccc(-c2ccc(Cl)c(Cl)c2)o1)C(=O)Nc1ccccc1I` gave RMI FANCM FP inactive.
For COc1ccc(Cl)cc1S(=O)(=O)N1CCN(c2ccc(-c3ccncc3)nn2)CC1 the results were RMI FANCM FP 27.
CC12CCC(C(=O)N3CCC(C(=O)O)CC3)(CC1=O)C2(C)C (stereo not drawn) was read as RMI FANCM FP inactive.
Screening Fc1ccc2nc(NCc3cccnc3)sc2c1 returned RMI FANCM FP inactive.
For COc1ccc(-c2c(C)c3ccc(OCCN4CCC(C(N)=O)CC4)cc3oc2=O)cc1OC the results were RMI FANCM FP inactive.
For Cc1ccc(C)c(S(=O)(=O)N2C(=S)NC(=O)C2Cc2ccccc2)c1 (stereo not drawn) the results were RMI FANCM FP inactive.
Cc1cc(NC(=O)CCN2C(=O)/C(=C3\SC(=S)N(CCC(=O)Nc4cc(C)on4)C3=O)SC2=S)no1 was read as RMI FANCM FP 21.
`C=CCn1c(N)c(S(=O)(=O)c2ccc(Cl)cc2)c2nc3ccccc3nc21` gave RMI FANCM FP inactive.
CCN1C(=O)C2CC(C)=C(C)CC2C1=O (stereo not drawn) was read as RMI FANCM FP 29.
CC1CCc2oc3c(cc(NS(=O)(=O)c4ccc(Br)cc4)c4ccccc43)c2C1 (stereo not drawn) was read as RMI FANCM FP inactive.
Screening O=C(c1cccc(C(F)(F)F)c1)c1cc2cc(Cl)ccc2oc1=O returned RMI FANCM FP inactive.
`COC(=O)c1ccc(-c2csc(NC(=O)c3ccc(Br)o3)n2)cc1` gave RMI FANCM FP inactive.
`O=C(Nc1cnc2ccccc2c1)C1CCN(c2ccc(-c3ccco3)nn2)CC1` gave RMI FANCM FP 26.
For Cn1c(-c2c(N)n(Cc3ccco3)c3nc4ccccc4nc23)nc2ccccc21 the results were RMI FANCM FP inactive.
`O=C(Oc1cc(O)cc2c1C[C@@H](OC(=O)c1cc(O)c(O)c(O)c1)[C@@H](c1ccc(O)c(O)c1)O2)c1cc(O)c(O)c(O)c1` gave RMI FANCM FP inactive.
COc1ccc(F)cc1S(=O)(=O)N1CCN(c2ccc(-c3ccc(F)cc3)nn2)CC1 was read as RMI FANCM FP inactive.
For COc1cccc(OCC(=O)NCCS(=O)(=O)N2CCN(c3ncccn3)CC2)c1 the results were RMI FANCM FP inactive.
`C[C@]12CC[C@@H]3c4ccc(OS(=O)(=O)O)cc4CC[C@H]3[C@@H]1CCC2=O` gave RMI FANCM FP 33!.
Screening CN1CCOc2ccc(NC(=O)COc3ccc4ccccc4c3)cc2C1=O returned RMI FANCM FP inactive.
Screening NNC(=O)C1C(C(=O)NN)C1c1ccccc1 (stereo not drawn) returned RMI FANCM FP inactive.
Screening C[C@]12CCC3c4ccc(O)cc4CCC3C1CCC2=O (stereo partly drawn) returned RMI FANCM FP inactive.
Screening N/C(=N\OC(=O)Nc1cccc(C(F)(F)F)c1)c1ccno1 returned RMI FANCM FP inactive.
N#C/C(=C/c1ccoc1-c1ccc([N+](=O)[O-])cc1)C(N)=S was read as RMI FANCM FP 24.
Cc1cc(C)c(C#N)c(N2CCN(c3ccccc3)CC2)n1 was read as RMI FANCM FP inactive.
Screening O=C(COc1ccc(Cl)cc1)N(CCCn1ccnc1)c1nc2c(F)cccc2s1 returned RMI FANCM FP inactive.
Screening CCN1CCCc2cc(CCNC(=O)C(=O)NCCOC)ccc21 returned RMI FANCM FP 13.
N#Cc1nc(=O)n(-c2ccc(OC(F)(F)F)cc2)c(N)c1N=Cc1ccc(C(F)(F)F)cc1 was read as RMI FANCM FP inactive.
For CCNc1nc(SCC(=O)NC(=O)NCc2ccccc2)nc2sc3c(c12)CCN(C)C3 the results were RMI FANCM FP inactive.
For CCCS(=O)(=O)N1CCc2ccc(NC(=O)c3cc4ccccc4oc3=O)cc2C1 the results were RMI FANCM FP inactive.
`Cc1ccc(-c2cc(=O)n(CC(=O)NCc3ccco3)cn2)cc1` gave RMI FANCM FP inactive.
Screening COc1ccc(CCN2CCC(Nc3nc4ccccc4n3Cc3ccc(F)cc3)CC2)cc1 returned RMI FANCM FP 20!.
For O=C(CN1CCN(Cc2nc(-c3ccco3)cs2)CC1)N1CCCC1 the results were RMI FANCM FP 40.
`CC1=C(C)CC2C(=O)N(c3ccc(O)cc3)C(=O)C2C1` (stereo not drawn) gave RMI FANCM FP inactive.
`CCOc1ccc2nc(N(CCCN3CCOCC3)C(=O)c3ccno3)sc2c1` gave RMI FANCM FP inactive.
`Cc1csc2nc(-c3ccc(NC(=O)C4CC4)cc3)cn12` gave RMI FANCM FP inactive.
`O=C(CSc1ncc(-c2ccccc2)[nH]1)Nc1cc(C(F)(F)F)ccc1Cl` gave RMI FANCM FP inactive.
Screening Cc1[nH]c2ccccc2c1C(Nc1ccccc1F)c1ccccn1 (stereo not drawn) returned RMI FANCM FP inactive.
For COC(=O)c1ccc2nsnc2c1 the results were RMI FANCM FP inactive.
Screening CC(/C=C1\SC(=S)N(CC(=O)N2c3ccccc3Sc3ccccc32)C1=O)=C\c1ccccc1 returned RMI FANCM FP inactive.
For CNC(=O)C(=O)Nc1ccc(Cl)c(N2CCCS2(=O)=O)c1 the results were RMI FANCM FP inactive.
